These results are taken from PubChem BioAssay AID425 (Sanford-Burnham Center for Chemical Genomics, 2006).

“And” between values parts separate entries of the source, which are not always exact repeats. Identical values can stand only once. Screen size: about 110,000 compounds; about 190 (0.17%) were called active. This is one part of a sample in which actives are shown more often than they occur. Cut-off read from the data, not from the text of the source: active = inhibition above about 50%; inactive = the rest. Results with a measured potency or affinity are listed apart. Some compounds were tested as several samples or in several runs, with calls that do not always agree.

The target in this assay is Dual specificity protein phosphatase 6 (Rattus norvegicus) (UniProt Q64346). Description: MKP-3 phosphatase inhibitors, primary screen, biochemical, rat enzyme, in vitro (AID 425).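 Note: plate controls were vehicle for no effect and reference inhibitor for full effect.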 Particulars: recombinant MKP-3 phosphatase activity, fluorescence; at 20 µM; stronger effect = higher value.
Sequence of Dual specificity protein phosphatase 6 (Rattus norvegicus) (Q64346 whole entry, looked up): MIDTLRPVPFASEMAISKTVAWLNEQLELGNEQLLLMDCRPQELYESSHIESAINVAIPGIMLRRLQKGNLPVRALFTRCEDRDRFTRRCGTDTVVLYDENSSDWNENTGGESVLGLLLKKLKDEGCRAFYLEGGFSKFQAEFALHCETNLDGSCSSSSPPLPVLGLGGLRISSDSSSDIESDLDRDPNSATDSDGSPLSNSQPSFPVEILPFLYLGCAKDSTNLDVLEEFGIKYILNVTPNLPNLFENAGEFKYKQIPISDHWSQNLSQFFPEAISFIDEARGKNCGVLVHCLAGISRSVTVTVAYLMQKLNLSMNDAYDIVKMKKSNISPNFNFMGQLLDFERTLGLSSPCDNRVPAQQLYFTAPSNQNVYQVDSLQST
What is called inhibition is the change of the read-out against control, counted positive when it falls. Take `COc1ccc(Br)c(C=Nc2cccc3nsnc23)c1O`: the inhibition was 14.8% (inactive).

In the case of `CCOC(=O)c1c(C)n(C)c2ccc(OC(C)C(=O)OC)cc12` (centres undefined), the inhibition was -3.4% (inactive).

As to `Cc1ccc(C)n1-c1ccc(SCC(=O)O)cc1`, the inhibition is 106% (active).

For `O=C(NCCN1CCOCC1)c1cccc(S(=O)(=O)N2CCCCCC2)c1`, the inhibition is -10.5% (inactive).

With `CCn1nc(NC(=O)c2ccncc2)c2cc3cc(C)ccc3nc21`, the inhibition was -13.2% (inactive).

For the compound `O=C1C=CC(=NS(=O)(=O)c2ccc(Cl)c([N+](=O)[O-])c2)C=C1`, the inhibition is 10.8% (inactive).

Regarding `O=C1NC(=O)/C(=C/c2ccc(-c3ccc(O)c(C(=O)O)c3)o2)S1`, the inhibition was 105% (active).

As to `CCOc1ccccc1C=Nc1ccc(O)cc1`, the inhibition is 116% (active).

`O=C1c2ccccc2-c2onc3ccc(Cl)c1c23`: the inhibition was 13.1% (inactive).

Take `Cn1c(O)c(N=NC(=O)COc2ccc3ccccc3c2)c2cc(Br)ccc21`: the inhibition is 3% (inactive).

As to `CCn1c(=O)cc(SCC(=O)Nc2ccc3c(c2)OCCO3)c2ccccc21`, the inhibition was 2.8% (inactive).

As for `CCOc1ccc(-n2c(SCC(N)=O)nc3c([nH]c4ccccc43)c2=O)cc1`, the inhibition was -3.1% (inactive).

Consider `C=CCN1C(=O)/C(=C\c2cc3c(cc2Br)OCO3)SC1=S`, for which the inhibition is 0.3% (inactive).

Take `CC(C)c1ccc(N2C(=O)NC(=O)/C(=C/c3ccc(I)o3)C2=O)cc1`: the inhibition was 12.4% (inactive).

For the compound `CN1CCN(/N=C/c2ccc([N+](=O)[O-])s2)CC1`, the inhibition was 2.9% (inactive).

For `CCCOc1cccc(C(=O)Nc2ccc(Br)cc2C(=O)O)c1`, the inhibition is 2.6% (inactive).

Take `COc1ccc(NC(=O)C(=O)NCc2ccco2)cc1Cl`: the inhibition is -2.8% (inactive).

Regarding `COc1ccc(-c2cc3ccccc3n2CC(O)CN2CCN(CCO)CC2)cc1` (centres undefined), the inhibition was -0.9% (inactive).

As for `COc1ccc(N(Cc2cc3ccc(C)cc3[nH]c2=O)C(C)=O)cc1`, the inhibition was -3.9% (inactive).

In the case of `COc1cccc(C(=O)NNC(N)=O)c1`, the inhibition is -2.5% (inactive).

For the compound `Nc1ccc(S(=O)(=O)O)c2cccc(O)c12`, the inhibition was 29.8% (inactive) and 64.8% (active).

On to `Cc1ccc(S(=O)(=O)/N=C2/C=C(S(=O)(=O)c3ccc(C)cc3)C(=O)c3ccccc32)cc1`, for which the inhibition is 20.6% (inactive).

Consider `CC(NC(=O)C(=O)NCC1CCNCC1)c1ccccc1` (centres undefined), for which the inhibition was 2.1% (inactive).

Regarding `O=[N+]([O-])c1cccc2c1NC(c1ccc(F)cc1)C1CC=CC21` (centres undefined), the inhibition is -0.5% (inactive).

For `O=C(c1ccc(N2CCN(C(=O)c3ccccc3Br)CC2)cc1)c1cccc(F)c1`, the inhibition is 52.2% (active).

`COc1ccccc1/C=C1\SC(=S)N(NC(=O)Cc2ccccc2)C1=O`: the inhibition is 2.2% (inactive).

On to `CC(=O)C(C(C)=O)C1=CC(=O)C(=O)c2ccccc21`, for which the inhibition is 91.6% (active).

Turning to `O=C1C=CC(=O)c2c1c(-c1ccccc1)nn2-c1ccccc1`, the inhibition is 63.4% (active).

For the compound `Oc1ccc(N=Nc2ccc(Cl)cc2)c2cccnc12`, the inhibition was 2.7% (inactive).

For the compound `CC1(C)OC(=O)C(=Cc2ccc(-c3ccc(Cl)cc3Cl)o2)C(=O)O1`, the inhibition is 7.8% (inactive).

Consider `CCOc1ncccc1C(=O)OCC(=O)NCCc1ccc(OC)cc1`, for which the inhibition was 1.6% (inactive).

`O=C(O)COc1ccc2c(=O)c(-c3ccc(Cl)cc3)coc2c1`: the inhibition is 2% (inactive).

In the case of `CC1=C(C(=O)Nc2ccccc2)C(c2cccc(I)c2)NC(=S)N1` (centres undefined), the inhibition was 4.4% (inactive).

With `COc1ccccc1-c1nc(C#N)c(N2CCC(Cc3ccccc3)CC2)o1`, the inhibition was 3.6% (inactive).

Regarding `CC(C)=C1C2CCC1C(C(=O)NCCC1=CCCCC1)C2C(=O)O` (centres undefined), the inhibition is 1.3% (inactive).

On to `O=C1NC(=S)N(c2ccccc2F)C(=O)/C1=C/c1ccc(Sc2ccccc2)o1`, for which the inhibition is 7.1% (inactive).

With `Cn1cccc1Cc1nnc(SCC(=O)Nc2nc3ccccc3s2)n1CCc1ccccc1`, the inhibition was -4.6% (inactive).

With `CCC1=NN2C(=N)/C(=C/c3ccc(OCCOc4cccc(OC)c4)cc3)C(=O)N=C2S1`, the inhibition is -1.7% (inactive).

Take `CCOC(=O)c1sc2ncn(C(C)C(=O)OC)c(=O)c2c1C` (centres undefined): the inhibition is -14.1% (inactive).

In the case of `CN(C(=S)Nc1ccccc1)c1ccccc1`, the inhibition was 50.8% (active).

Take `Cc1ccc(/C=C2\NC(=O)c3ccccc3C2=O)cc1`: the inhibition was 21% (inactive).

`C=CCn1c(SCC(=O)NCc2cccs2)nnc1C1CCCCC1`: the inhibition is -0.2% (inactive).

`COc1cccc2c(Cl)cc(C)nc12`: the inhibition is -2.4% (inactive).

As for `CCCCOCCCNC(=O)N[C@@H](CC(C)C)C(=O)O`, the inhibition was 7.7% (inactive).

Regarding `CN(C)c1ccc(C(C2=C(O)CC(C)(C)CC2=O)C2=C(O)CC(C)(C)CC2=O)cc1`, the inhibition is 3.2% (inactive).

In the case of `COc1ccc(/C=N/NC(=O)c2cc(-c3ccc(Cl)cc3)n[nH]2)cc1`, the inhibition is 3.6% (inactive).

Consider `O=C1c2ccccc2-c2onc3ccc(NC4CCCCC4)c1c23`, for which the inhibition was -1.7% (inactive).

In the case of `O=C1/C(=C/c2ccc(-c3ccc(Cl)cc3C(=O)O)o2)Sc2ccccc21`, the inhibition is 7.4% (inactive).

Turning to `Cc1ccc(-n2[nH]c(=O)c(/C=c3/c(C)c(C#N)c4nc5ccccc5n4c3=O)c2O)cc1C`, the inhibition was 66.8% (active).

Turning to `CC(C)c1ccc(NC2=NS(=O)(=O)c3cc([N+](=O)[O-])ccc32)cc1`, the inhibition is 2.8% (inactive).

Turning to `CS(=O)(=O)N(CC(=O)NCc1ccccn1)c1ccc2c(c1)OCCO2`, the inhibition is -1.1% (inactive).

Consider `Cc1ccc(S(=O)(=O)NCC(C)NS(=O)(=O)c2ccc(C)cc2)cc1` (centres undefined), for which the inhibition was 69.6% (active).

Turning to `COc1ccc(/C=N/NC(=O)CCn2c3ccccc3c3ccccc32)cc1`, the inhibition is 0.1% (inactive).

On to `NC(=O)c1cc(-c2ccccc2)sc1N`, for which the inhibition was 3.8% (inactive).

For the compound `CC(=O)Nc1ccc(S(=O)(=O)NC(CC(=O)O)c2ccc(OC(C)C)cc2)cc1` (centres undefined), the inhibition is 7.9% (inactive).

In the case of `O=C(O/N=C1/CCCc2c1sc1nc3n(c(=O)c21)CCCCC3)c1ccc([N+](=O)[O-])cc1`, the inhibition is -4.1% (inactive).

For `CCn1c(/N=C/c2c(O)ccc3ccccc23)nc2ccccc21`, the inhibition was 78.4% (active).

Regarding `O=C(O)/C=C/C(=O)Nc1ccc(NC(=O)c2ccccc2)c(Cl)c1`, the inhibition was 1.5% (inactive).

For `COc1ccc(Cn2c3nc4ccccc4nc3c3c(=O)n(Cc4ccco4)cnc32)cc1`, the inhibition is 2.5% (inactive).

In the case of `COc1ccc(C2CC(=O)C3=C(C2)Nc2ccccc2NC3c2cccs2)cc1` (centres undefined), the inhibition was 3.6% (inactive).

As to `Cc1ccc(-n2nc(-c3ccccc3)c3c2C(=O)C=CC3=O)cc1`, the inhibition is 38.9% (inactive).

As to `COCCOC(=O)C1=C(C)NC(=O)CC1c1cccc(Cl)c1` (centres undefined), the inhibition is 3.6% (inactive).

For `Cn1c(CCNC(=O)c2ccccc2F)nnc1SCc1nc2ccccc2c(=O)[nH]1`, the inhibition is -5.4% (inactive).

Turning to `O=C(Nc1ccc(-c2cn3ccsc3n2)cc1)C1COc2ccccc2O1` (centres undefined), the inhibition was 2.3% (inactive).
